Reference: PubChem BioAssay (NCATS)
Inconclusive results are not listed. The source made the active and inactive calls. Unless noted, calls come from the whole dose curve; as a rule, active = well fitted curve in the direction sought with a large enough effect; inconclusive = small, poorly fitted or top-dose-only effect, or another doubt; inactive = no such curve, though single readings can be large; an effect the other way counts as inactive or inconclusive.

What was measured:
[1] = biological target: Lysosomal acid glucosylceramidase (Homo sapiens) (UniProt P04062); test: Glucocerebrosidase-p2 (AID 348; in the data active = potency below about 10 µM; note: potency is the fitted concentration of half-maximal effect); settings: purified GBA, blue fluorogenic substrate, 40 min
In short: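 Normal human glucocerebrosidase (0.2 nM) with blue fluorogenic substrate (80 uM final) in citrate/phosphate pH 5.9 with 10mM sodium taurocholate, 0.01% tween-20; 40 min RT, NaOH/glycine stop; fluorescence Ex 365/Em 440; AC50 from a titration from 0.6 nM upwards.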

[2] = AP1 Signaling Pathway (AID 357; active = well fitted curve in either direction with a large enough effect, not every such curve was filed as active;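 note: ME-180 reporter cells stimulated with EGF at its EC50 level; % is set by controls: 0 for no effect and ±100 for the full control effect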); settings: ME-180 AP-1-bla reporter, EGF-induced, beta-lactamase ratio, 5 h; at 7.69 µM (top of the series) unless noted
In short: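 Modulation of EGF-driven AP-1 transcription was assessed with a beta-lactamase reporter in ME-180 cells. Compound and EC50 EGF were co-incubated 5 hours at 37 °C before 2.5-hour CCF4 loading at room temperature and dual-emission reading.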

[3] = NFAT Signaling Pathway (AID 444; active = well fitted curve in either direction with a large enough effect, not every such curve was filed as active;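 note: carbachol stimulus at about its EC50 of 1 µM final; % is set by controls: 0 for no effect and ±100 for the full control effect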); settings: Jurkat NFAT-bla M1, carbachol, beta-lactamase ratio, 5 h; at 7.69 µM (top of the series) unless noted
In short: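 Read-out: CCF4 FRET ratio (460 nm/530 nm) after 1 h RT dye loading, used for %activity and AC50 from titration series. Cells: Jurkat NFAT-β-lactamase/M1 line, treated with compound plus 1 uM carbachol for 5 h, 37 °C.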

[4] = Stat Signaling Pathway (AID 446; active = well fitted curve in either direction with a large enough effect, not every such curve was filed as active;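 note: ME-180 cervical cancer cells given 40 pM IL-6 alongside compound; SIE-controlled beta-lactamase reporter measured as 460/530 nm FRET emission ratio; % is set by controls: 0 for no effect and ±100 for the full control effect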); settings: ME-180 (cervical carcinoma) SIE beta-lactamase reporter, IL-6 stimulated, 5 h; at 7.69 µM (top of the series) unless noted
In short: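 Overnight-plated ME-180 cells bearing a STAT Inducible Element beta-lactamase reporter; 5 h co-exposure to compound and 40 pM IL-6; values normalized to 300 pM IL-6 and 125 nM JAK inhibitor controls.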

[5] = biological target: Glucocorticoid receptor (Homo sapiens) (UniProt P04150); test: GR-GFP Redistribution (AID 450;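 active = compounds whose dose series gives a full or clear partial fitted curve of increased nuclear translocation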; note: potency is the fitted concentration of half-maximal effect); settings: U2OS GR-GFP nuclear translocation, laser cytometry, 2 h
[6] = biological target: Glucocorticoid receptor (Homo sapiens) (UniProt P04150); test: GR-EFC Redistribution (AID 451; calls by dose curve; note: potency is the fitted concentration of half-maximal effect); settings: CHO-K1 GR-EFC translocation, beta-gal luminescence, 2 h
In short: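 Translocation of GR-ED fusion to nuclear EA restores b-gal, read by luminescence after 1 h room-temperature detection. Engineered CHO-K1 biosensor cells, 1,000/well, exposed 2 h at 37 C to titrations up to 46 uM final.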

[7] = biological target: Mitogen-activated protein kinase 10 (Mus musculus) (UniProt Q61831); test: JNK3 AlphaScreen Assay (AID 530; active = well fitted curve in either direction with a large enough effect, not every such curve was filed as active;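 note: kinase came from lysate of stimulated human HepG2 cells; signal reports phosphorylation of biotinylated GST-cJun 1-79 at Ser73 with 10 µM ATP; % is set by controls: 0 for no effect and ±100 for the full control effect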); settings: JNK3 lysate, c-Jun phosphorylation; series mostly up to 57.1 µM
In short: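 Kinase buffer: 20 mM Tris-HCl pH 7.6, 10 mM MgCl2, 1 mM DTT, 0.1 mM Na3VO4, 0.01% Tween-20; ATP 10 uM. Substrate biotin-GST-cJun(1-79), enzyme from activated HepG2 lysates. Detection by Ser73 phospho-antibody AlphaScreen.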

[8] = biological target: 3',5'-cyclic-AMP phosphodiesterase 4B (Homo sapiens) (UniProt Q07343); test: qHTS Assay for Inhibitors of PDE-IV (AID 607; active = well fitted activation curve with a large enough effect in the main read-out, with a control signal flat, not every such curve was filed as active; note: % of control where 0% means no effect); settings: HEK293 ACTOne CNG channel cells, membrane potential fluorescence; series mostly up to 22.9 µM
In short: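 Live HEK293 cells with a modified cyclic nucleotide-gated (CNG) channel report intracellular cAMP via membrane-potential dye fluorescence (ex 535/em 590 nm). Endogenous PDE-IV was targeted. Compounds were tested at up to 22.9 uM final; RO 20-1724 100 uM served as control.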

[9] = qHTS Assay for Lipid Storage Modulators (AID 1519; calls by dose curve); settings: Drosophila S3 cells, BODIPY lipid droplet/cell ratio, laser cytometry, cells loaded with oleic acid; for activity change, negative = inhibition: at 57.5 µM (top of the series)
In short: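 Cells seeded at 5,000 per well were treated with compounds over a concentration series and loaded with oleic acid (400 uM, as added). Lipid droplet fluorescence (488 nm excitation, 500-530 nm channel) was read by laser-scanning cytometry and normalized to 20 uM Triacsin C.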

[10] = biological target: Dual specificity protein kinase CLK4 (Homo sapiens) (UniProt Q9HAZ1); test: qHTS Assay for Inhibitors of CDC-like Kinase 4 (ADP-Glo Assay) (AID 1771); settings: recombinant CLK4, ADP-Glo luminescence; series mostly up to 80 µM; note: nearly all actives have a fitted effect of over 70% in size; note: potency is the fitted concentration of half-maximal effect
In short: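 In this ADP-Glo format, 1 uM ATP and 100 uM RS peptide served as substrates for 25 nM Clk4 in Mg2+/EGTA/DTT/Triton buffer; reactions ran 1 hr at room temperature before luminescent ADP quantification.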

[11] = biological target: Dual specificity protein kinase CLK4 (Homo sapiens) (UniProt Q9HAZ1); test: qHTS Assay for Inhibitors of CDC-like Kinase 4 (ADP-FP Assay) (AID 1795); settings: Transcreener ADP fluorescence polarization; series mostly up to 50 µM; note: nearly all actives have a fitted effect of over 60% in size; note: potency is the fitted concentration of half-maximal effect
In short: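 Recombinant Clk4 (6.25 nM) phosphorylated 100 uM RS repeat peptide with 1 uM ATP in 25 mM Tris pH 7.5, 10 mM MgCl2, 0.5 mM EGTA, 2.5 mM DTT, 0.01% Triton X-100 for 1 h. ADP was detected by Transcreener ADP2 competitive fluorescence polarization after 30 min at room temperature.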

[12] = biological target: Ubiquitin carboxyl-terminal hydrolase 1 (Homo sapiens) (UniProt O94782); test: Inhibitors of USP1/UAF1: Pilot qHTS (AID 504865); settings: purified USP1/UAF1, Ub-rhodamine cleavage fluorescence; series mostly up to 54.9 µM;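 note: rhodamine fluorescence freed from ubiquitin-rhodamine substrate followed over time; top concentration of the series differs between compounds; % is set by controls: 0 for no effect and ±100 for the full control effect; nearly all actives have a fitted effect of over 35% in size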
In short: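 USP1/UAF1 complex at 1 nM preincubated 15 min at room temperature with compound, then Ub-Rho substrate added at 150 nM final. Fluorescence (480/540 nm) read kinetically in 50 mM HEPES pH 7.8, 0.5 mM EDTA, 1 mM TCEP, 0.1 mg/ml BSA, 0.01% Tween-20.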

[13] = Primary qHTS for small molecule stabilizers of the endoplasmic reticulum resident proteome: Secreted ER Calcium Modulated Protein (SERCaMP) assay (AID 1508630); settings: SH-SY5Y GLuc-SERCaMP (Gaussia luciferase released on ER calcium loss) secretion, thapsigargin, luminescence; series mostly up to 38.4 µM; note: % is set by controls: 0 for no effect and ±100 for the full control effect
In short: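 The SH-SY5Y reporter protocol was run at 3 concentrations up to 38.3 uM (primary) or 11 concentrations (follow-up): 16 h compound, 100 nM thapsigargin for 4 h, then extracellular luciferase luminescence.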

[14] = biological target: Cytochrome P450 3A4 (Homo sapiens) (UniProt P08684); test: qHTS Assay for Inhibitors and Substrates of Cytochrome P450 3A4 (AID 884); settings: recombinant CYP3A4, Luciferin-PPXE luminescence; series mostly up to 57.1 µM; note: potency is the fitted concentration of half-maximal effect; nearly all actives have a fitted effect of over 50% in size
In short: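 Luminescent readout of luciferin produced by CYP3A4 (20 nM) dealkylation of Luciferin-PPXE, 25 uM (its KM). NADPH-driven reaction ran 60 min at RT after 10 min compound preincubation; data scaled to 57 uM ketoconazole as 100% inhibition.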

[15] = biological target: Cytochrome P450 3A4 (Homo sapiens) (UniProt P08684); test: qHTS Assay for Activators of Cytochrome P450 3A4 (AID 885); settings: recombinant CYP3A4, Luciferin-PPXE luminescence, 60 min; series mostly up to 57.1 µM; note: nearly all actives have a fitted effect of over 65% in size
In short: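 Using 20nM recombinant human CYP3A4 in potassium phosphate (200mM), substrate Luciferin-PPXE at 25uM, luminescent luciferin detection followed a 60-min RT NADPH reaction; data scaled to 57 uM ketoconazole.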

[16] = biological target: Cytochrome P450 1A2 (Homo sapiens) (UniProt P05177); test: p450-cyp1a2 (AID 410; calls by dose curve; note: potency is the fitted concentration of half-maximal effect); settings: recombinant CYP1A2, luciferin-ME demethylation, luminescence; series mostly up to 57 µM
In short: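 Read-out is luminescence from luciferin produced by CYP1A2 demethylation of Luciferin-ME (100uM, at Km). Detection reagent stopped the 60 min NADPH-dependent reaction; signals were normalized to 57 uM furafylline.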

[17] = biological target: Cytochrome P450 2C9 (Homo sapiens) (UniProt P11712); test: qHTS Assay for Inhibitors and Substrates of Cytochrome P450 2C9 (AID 883); settings: recombinant CYP2C9, luciferin-H luminescence, 60 min; series mostly up to 57.1 µM; note: potency is the fitted concentration of half-maximal effect; nearly all actives have a fitted effect of over 60% in size
In short: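 Luminescent read-out of deoxyluciferin hydroxylation, normalized to 57uM sulphaphenazole (AC100). Reaction: 10nM enzyme, 100uM Luciferin-H (equal to KM), 25mM KPO4, 10 min compound preincubation, then 60 min with NADPH regeneration, both at 37C.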

[18] = measured here: cell count channel max response
[19] = measured here: lipid channel max response

Chain of Glucocorticoid receptor (Homo sapiens) (P04150 whole entry, looked up, the tested form may be a part): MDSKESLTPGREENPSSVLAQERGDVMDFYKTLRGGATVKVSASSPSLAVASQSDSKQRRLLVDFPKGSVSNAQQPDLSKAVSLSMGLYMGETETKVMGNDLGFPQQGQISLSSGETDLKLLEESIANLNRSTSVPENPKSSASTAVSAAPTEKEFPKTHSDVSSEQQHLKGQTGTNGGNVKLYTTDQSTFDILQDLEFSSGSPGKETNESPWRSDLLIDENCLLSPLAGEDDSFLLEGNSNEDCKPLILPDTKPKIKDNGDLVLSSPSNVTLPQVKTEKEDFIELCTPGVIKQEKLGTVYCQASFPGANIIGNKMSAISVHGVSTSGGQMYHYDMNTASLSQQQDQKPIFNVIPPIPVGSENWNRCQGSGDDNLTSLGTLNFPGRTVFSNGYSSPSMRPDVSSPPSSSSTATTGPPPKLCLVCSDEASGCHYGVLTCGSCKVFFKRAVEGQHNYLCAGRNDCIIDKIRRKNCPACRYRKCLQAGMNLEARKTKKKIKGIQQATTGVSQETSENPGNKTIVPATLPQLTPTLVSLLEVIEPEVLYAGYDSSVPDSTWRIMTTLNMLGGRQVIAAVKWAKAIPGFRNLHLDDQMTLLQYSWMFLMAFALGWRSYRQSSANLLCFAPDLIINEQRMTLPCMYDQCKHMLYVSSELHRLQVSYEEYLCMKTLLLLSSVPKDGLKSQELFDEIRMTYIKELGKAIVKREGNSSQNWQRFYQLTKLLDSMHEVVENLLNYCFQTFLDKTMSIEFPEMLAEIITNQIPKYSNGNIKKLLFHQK
Chain of Cytochrome P450 3A4 (Homo sapiens) (P08684 whole entry, looked up): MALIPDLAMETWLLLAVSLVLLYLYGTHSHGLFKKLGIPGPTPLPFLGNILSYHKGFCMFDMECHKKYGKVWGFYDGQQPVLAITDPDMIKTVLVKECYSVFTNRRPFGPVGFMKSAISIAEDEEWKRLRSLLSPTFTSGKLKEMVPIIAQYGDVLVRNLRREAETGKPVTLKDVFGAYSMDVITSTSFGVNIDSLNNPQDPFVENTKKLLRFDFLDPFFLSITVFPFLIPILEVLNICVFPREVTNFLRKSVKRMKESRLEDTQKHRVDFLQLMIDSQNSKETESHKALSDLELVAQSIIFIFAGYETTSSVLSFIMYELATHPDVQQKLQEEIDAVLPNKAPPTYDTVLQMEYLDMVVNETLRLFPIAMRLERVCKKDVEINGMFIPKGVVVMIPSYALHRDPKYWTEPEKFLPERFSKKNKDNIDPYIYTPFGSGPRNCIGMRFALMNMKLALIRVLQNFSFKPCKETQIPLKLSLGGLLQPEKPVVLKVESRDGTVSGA
Chain of Dual specificity protein kinase CLK4 (Homo sapiens) (Q9HAZ1 whole entry, looked up): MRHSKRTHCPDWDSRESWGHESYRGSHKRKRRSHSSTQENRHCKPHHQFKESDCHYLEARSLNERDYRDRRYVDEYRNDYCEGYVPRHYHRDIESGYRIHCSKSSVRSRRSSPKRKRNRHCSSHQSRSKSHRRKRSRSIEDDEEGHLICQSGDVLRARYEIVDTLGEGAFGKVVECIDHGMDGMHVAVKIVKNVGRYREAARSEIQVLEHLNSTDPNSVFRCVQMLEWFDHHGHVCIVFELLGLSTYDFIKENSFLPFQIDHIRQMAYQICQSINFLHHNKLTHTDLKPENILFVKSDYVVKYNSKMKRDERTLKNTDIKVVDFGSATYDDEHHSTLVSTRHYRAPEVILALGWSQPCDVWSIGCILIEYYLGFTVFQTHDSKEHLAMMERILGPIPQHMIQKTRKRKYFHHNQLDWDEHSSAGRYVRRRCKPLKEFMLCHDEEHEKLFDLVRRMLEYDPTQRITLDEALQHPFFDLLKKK
Chain of Lysosomal acid glucosylceramidase (Homo sapiens) (P04062 whole entry, looked up): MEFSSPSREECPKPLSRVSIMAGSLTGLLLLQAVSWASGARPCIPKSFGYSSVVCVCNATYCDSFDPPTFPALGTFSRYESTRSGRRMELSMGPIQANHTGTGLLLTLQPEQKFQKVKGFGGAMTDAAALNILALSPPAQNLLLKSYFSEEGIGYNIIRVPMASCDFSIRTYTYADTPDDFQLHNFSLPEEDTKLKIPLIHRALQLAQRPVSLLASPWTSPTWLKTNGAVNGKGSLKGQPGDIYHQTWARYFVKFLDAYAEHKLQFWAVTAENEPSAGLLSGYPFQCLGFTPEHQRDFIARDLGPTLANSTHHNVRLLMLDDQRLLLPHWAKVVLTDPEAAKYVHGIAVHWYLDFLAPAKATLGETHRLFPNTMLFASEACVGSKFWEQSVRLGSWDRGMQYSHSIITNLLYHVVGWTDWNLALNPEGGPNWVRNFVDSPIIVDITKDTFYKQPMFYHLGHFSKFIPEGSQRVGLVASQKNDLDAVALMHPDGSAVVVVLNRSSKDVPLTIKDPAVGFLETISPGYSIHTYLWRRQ
Chain of 3',5'-cyclic-AMP phosphodiesterase 4B (Homo sapiens) (Q07343 whole entry, looked up): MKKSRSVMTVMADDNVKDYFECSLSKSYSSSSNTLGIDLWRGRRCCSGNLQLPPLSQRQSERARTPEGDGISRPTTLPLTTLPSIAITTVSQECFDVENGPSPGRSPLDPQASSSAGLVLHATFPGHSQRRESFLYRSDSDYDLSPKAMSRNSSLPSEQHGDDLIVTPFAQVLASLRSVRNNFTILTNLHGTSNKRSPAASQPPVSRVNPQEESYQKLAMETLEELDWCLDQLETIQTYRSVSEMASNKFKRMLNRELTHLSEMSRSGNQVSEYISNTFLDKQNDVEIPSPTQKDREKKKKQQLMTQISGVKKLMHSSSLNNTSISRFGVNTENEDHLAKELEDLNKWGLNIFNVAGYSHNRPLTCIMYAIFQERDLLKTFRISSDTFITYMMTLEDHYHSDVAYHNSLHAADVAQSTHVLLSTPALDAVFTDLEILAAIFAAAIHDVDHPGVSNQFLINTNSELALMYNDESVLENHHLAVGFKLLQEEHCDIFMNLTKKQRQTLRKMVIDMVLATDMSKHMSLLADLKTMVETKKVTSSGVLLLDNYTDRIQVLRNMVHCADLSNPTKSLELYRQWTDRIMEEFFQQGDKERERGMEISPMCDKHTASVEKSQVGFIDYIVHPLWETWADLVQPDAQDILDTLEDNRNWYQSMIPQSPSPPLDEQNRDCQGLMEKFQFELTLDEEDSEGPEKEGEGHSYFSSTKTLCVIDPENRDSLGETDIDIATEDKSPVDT
Chain of Ubiquitin carboxyl-terminal hydrolase 1 (Homo sapiens) (O94782 whole entry, looked up): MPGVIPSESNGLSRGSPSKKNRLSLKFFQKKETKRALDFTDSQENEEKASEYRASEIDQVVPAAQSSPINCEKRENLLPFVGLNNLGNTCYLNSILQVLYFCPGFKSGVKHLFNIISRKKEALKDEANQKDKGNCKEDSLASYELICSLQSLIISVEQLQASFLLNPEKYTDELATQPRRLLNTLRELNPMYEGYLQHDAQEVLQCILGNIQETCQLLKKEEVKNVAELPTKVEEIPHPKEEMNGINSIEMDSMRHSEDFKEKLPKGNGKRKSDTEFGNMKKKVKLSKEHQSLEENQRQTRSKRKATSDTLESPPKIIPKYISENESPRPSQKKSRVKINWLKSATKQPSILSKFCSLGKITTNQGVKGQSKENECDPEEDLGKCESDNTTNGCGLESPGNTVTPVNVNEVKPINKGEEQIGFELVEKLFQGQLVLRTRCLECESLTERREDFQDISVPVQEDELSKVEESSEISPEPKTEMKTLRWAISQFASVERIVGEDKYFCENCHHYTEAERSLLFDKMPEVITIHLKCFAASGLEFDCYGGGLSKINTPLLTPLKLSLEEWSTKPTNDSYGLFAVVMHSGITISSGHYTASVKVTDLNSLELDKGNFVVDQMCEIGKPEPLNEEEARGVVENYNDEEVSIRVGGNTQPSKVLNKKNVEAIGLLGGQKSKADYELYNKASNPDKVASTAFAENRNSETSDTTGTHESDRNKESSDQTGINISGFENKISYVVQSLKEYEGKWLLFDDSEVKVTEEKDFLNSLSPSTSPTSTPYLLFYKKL
Chain of Cytochrome P450 1A2 (Homo sapiens) (P05177 whole entry, looked up): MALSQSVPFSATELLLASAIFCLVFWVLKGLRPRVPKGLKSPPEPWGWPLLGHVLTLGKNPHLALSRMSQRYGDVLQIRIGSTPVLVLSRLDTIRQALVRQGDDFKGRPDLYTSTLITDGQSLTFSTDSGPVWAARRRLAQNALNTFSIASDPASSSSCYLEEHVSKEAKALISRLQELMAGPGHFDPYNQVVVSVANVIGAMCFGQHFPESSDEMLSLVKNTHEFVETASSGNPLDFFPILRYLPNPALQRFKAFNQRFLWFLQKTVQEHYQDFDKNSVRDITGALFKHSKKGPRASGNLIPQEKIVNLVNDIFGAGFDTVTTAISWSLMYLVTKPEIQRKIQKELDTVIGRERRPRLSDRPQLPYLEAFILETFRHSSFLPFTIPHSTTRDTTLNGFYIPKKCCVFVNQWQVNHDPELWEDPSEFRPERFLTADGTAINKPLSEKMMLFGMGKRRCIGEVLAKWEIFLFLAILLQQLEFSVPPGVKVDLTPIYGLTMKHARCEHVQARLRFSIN
Chain of Cytochrome P450 2C9 (Homo sapiens) (P11712 whole entry, looked up): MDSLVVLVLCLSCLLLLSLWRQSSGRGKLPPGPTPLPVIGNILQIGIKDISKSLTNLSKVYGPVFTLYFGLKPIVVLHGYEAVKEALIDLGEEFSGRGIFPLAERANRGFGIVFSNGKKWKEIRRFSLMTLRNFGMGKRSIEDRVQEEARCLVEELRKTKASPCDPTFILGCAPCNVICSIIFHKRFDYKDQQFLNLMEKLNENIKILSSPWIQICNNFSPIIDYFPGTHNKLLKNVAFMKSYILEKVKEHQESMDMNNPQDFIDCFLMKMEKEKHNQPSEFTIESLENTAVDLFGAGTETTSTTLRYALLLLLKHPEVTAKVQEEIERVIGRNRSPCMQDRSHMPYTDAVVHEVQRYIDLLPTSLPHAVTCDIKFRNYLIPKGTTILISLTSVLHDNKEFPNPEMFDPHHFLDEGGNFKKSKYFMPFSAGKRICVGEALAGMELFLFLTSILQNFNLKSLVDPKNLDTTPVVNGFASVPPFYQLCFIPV

COc1ccc(-c2nc3cnc(N4CCOCC4)nc3n(-c3ccccc3)c2=O)cc1
21.4%: max response [9, 19]
22%: max response [9, 18]
inactive: Potency [1] > 11.4 µM | activity change, negative = inhibition [2] 25.7% | activity change, negative = inhibition [3] 23.9% | activity, negative = inhibition [4] 13.1% | Potency [5] > 9.22 µM | Potency [6] > 46 µM | outcome [7] | Potency [8] | activity change, negative = inhibition [9] 1.08% | Potency [10] | Potency [11] | Potency [12] | Potency [13]

COCCn1c(=O)cnc2cnc(N3CCN(C)CC3)nc21
4.53%: max response [9, 18]
inactive: Potency [1] > 11.4 µM | activity change, negative = inhibition [2] -13.3% | activity change, negative = inhibition [3] -29.3% | activity, negative = inhibition [4] -12.7% | Potency [5] > 9.22 µM | Potency [6] > 46 µM | outcome [7] | Potency [8] | activity change, negative = inhibition [9] 0.388% | Potency [10] | Potency [11] | Potency [12] | Potency [13]
3.72%: max response [9, 19]

COc1cccc(Nc2ncc3nc(C)c(=O)n(CCc4ccccc4)c3n2)c1
inactive: activity change, negative = inhibition [2] -17.7% | activity change, negative = inhibition [3] 3.56% | activity, negative = inhibition [4] -6.89% | Potency [5] > 9.22 µM | Potency [6] > 46 µM | outcome [7] | Potency [15] | activity change, negative = inhibition [9] -2.06% | Potency [12] | Potency [13]
-10.5%: max response [9, 18]
-13.8%: max response [9, 19]
active: Potency [14] 7.94 µM | Potency [10] 7.08 µM

COc1ccc(CNc2ncnc3ccc(-c4cccc(NS(C)(=O)=O)c4)cc23)c(OC)c1
active: Potency [16] 7.94 µM | Potency [17] 0.501 µM | Potency [14] 2 µM | Potency [10] 25.1 µM
-8.13%: max response [9, 18]
inactive: Potency [1] > 11.4 µM | activity, negative = inhibition [4] -11.9% | Potency [5] > 46 µM | Potency [6] > 46 µM | outcome [7] | Potency [15] | activity change, negative = inhibition [9] -4.77% | Potency [12] | Potency [13]
-11.3%: max response [9, 19]

c1ccc(CNc2cc(-c3cccnc3)ncn2)cc1
21.7%: max response [9, 19]
active: Potency [10] 4.47 µM | Potency [11] 5.01 µM
11.5%: max response [9, 18]
inactive: activity change, negative = inhibition [2] 1.27% | activity change, negative = inhibition [3] 15.4% | activity, negative = inhibition [4] 14.9% | Potency [5] > 46 µM | Potency [6] > 46 µM | outcome [7] | activity change, negative = inhibition [9] 7.56% | Potency [12] | Potency [13]

Cc1noc(C)c1-c1ccc2ncnc(NC3CCNCC3)c2c1
inactive: Potency [1] > 11.4 µM | activity change, negative = inhibition [2] 17.3% | activity change, negative = inhibition [3] -27.4% | activity, negative = inhibition [4] 10.3% | Potency [5] > 46 µM | Potency [6] > 46 µM | outcome [7] | Potency [8] | activity change, negative = inhibition [9] 2.83% | Potency [12] | Potency [13]
active: Potency [16] 31.6 µM | Potency [10] 25.1 µM
2.68%: max response [9, 19]
3.61%: max response [9, 18]
